The values below come from PubChem BioAssay.

Calls of active or inactive are those of the source.

A short description of assay [1]: optical density shifts of acrAB sulA E. coli – strain DRC41, OD650, 48 h, E. coli filamentation inducer project, primary screen (AID 1152).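 Also: E. coli MC1000 strain DRC41 lacking acrAB efflux pump and sulA.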 As to conditions: higher = more signal, called active from +8 up or from −8 down.
The nature of assay [2]: probe aLefty1 binding on compound microarray – biochemical, small-molecule microarray, 635/667 nm fluorescence, primary screen (AID 1153).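 Also: score merges spot fluorescence with signal-to-noise ratio from the scanned slide images.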 As to conditions: higher = more signal.
Assay [3] can be described thus: plasmodial surface anion channel blockers, osmotic lysis – cell-based, P. falciparum Indochina, OD700, 1 h, primary screen (AID 1154). As to conditions: P. falciparum Indochina infected RBC osmotic lysis, higher = more signal, called active from +8 up or from −8 down.
Assay [4] can be described thus: plasmodial surface anion channel blockers, osmotic lysis – cell-based, P. falciparum Indochina, OD700, 2 h, primary screen (AID 1155).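 Also: lysis reports solute entry through the parasite surface anion channel PSAC.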 As to conditions: P. falciparum Indochina infected erythrocytes, higher = more signal, called active from +8 up or from −8 down.
Assay [5] can be described thus: changes in parasitized red cell lysis, either direction – P. falciparum Indochina, OD700, 3 h, PSAC antagonist project, primary screen (AID 1156). As to conditions: P. falciparum-infected erythrocytes, osmotic lysis, higher = more signal, called active from +8 up or from −8 down.
Assay [6] is described as follows: plasmodial surface anion channel blockers, osmotic lysis – cell-based, P. falciparum Indochina, OD700, 18 h, primary screen (AID 1157). To be noted: P. falciparum Indochina infected erythrocytes, osmotic lysis OD700, 18 h; higher = more signal, called active from +8 up or from −8 down.
Assay [7] is described as follows: S6 kinase pathway phospho-S6 level changes – cell-based, A549, cytoblot, luminescence, serum-stimulated, primary screen (AID 1158).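 Also: serum-stimulated A549 lung adenocarcinoma cells; signal is phosphorylated S6 detected by cytoblot immunostaining with HRP secondary.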 To be noted: 5 h, higher = more signal.
Assay [8] concerns the target NADPH oxidase 2 (Homo sapiens) (UniProt P04839). The assay can be described thus: compounds shifting NOX2 Amplex Red fluorescence – cell-based, HEK293-NOX2, PMA-stimulated, NOX inhibitor project, primary screen (AID 1159). Also: test concentration not given here. As to conditions: 45 min, higher = more signal, called active from +8 up or from −8 down.
Assay [9] addresses NADPH oxidase 4 (Homo sapiens) (UniProt Q9NPH5). Kind of assay: compounds shifting NOX4 Amplex Red fluorescence – cell-based, HEK293-NOX4, tetracycline-induced, NOX inhibitor project, primary screen (AID 1160). As to conditions: HEK293-NOX4, Amplex Red H2O2 fluorescence, 45 min; higher = more signal, called active from +8 up or from −8 down.
In assay [10] the target is NADPH oxidase 5 (Homo sapiens) (UniProt Q96PH1). Kind of assay: compounds shifting NOX5 Amplex Red fluorescence – cell-based, HEK293-NOX5, NOX inhibitor project, primary screen (AID 1161). To be noted: HEK293-NOX5, ionomycin, 45 min, higher = more signal.
Chain of NADPH oxidase 5 (Homo sapiens) (Q96PH1 whole entry, looked up): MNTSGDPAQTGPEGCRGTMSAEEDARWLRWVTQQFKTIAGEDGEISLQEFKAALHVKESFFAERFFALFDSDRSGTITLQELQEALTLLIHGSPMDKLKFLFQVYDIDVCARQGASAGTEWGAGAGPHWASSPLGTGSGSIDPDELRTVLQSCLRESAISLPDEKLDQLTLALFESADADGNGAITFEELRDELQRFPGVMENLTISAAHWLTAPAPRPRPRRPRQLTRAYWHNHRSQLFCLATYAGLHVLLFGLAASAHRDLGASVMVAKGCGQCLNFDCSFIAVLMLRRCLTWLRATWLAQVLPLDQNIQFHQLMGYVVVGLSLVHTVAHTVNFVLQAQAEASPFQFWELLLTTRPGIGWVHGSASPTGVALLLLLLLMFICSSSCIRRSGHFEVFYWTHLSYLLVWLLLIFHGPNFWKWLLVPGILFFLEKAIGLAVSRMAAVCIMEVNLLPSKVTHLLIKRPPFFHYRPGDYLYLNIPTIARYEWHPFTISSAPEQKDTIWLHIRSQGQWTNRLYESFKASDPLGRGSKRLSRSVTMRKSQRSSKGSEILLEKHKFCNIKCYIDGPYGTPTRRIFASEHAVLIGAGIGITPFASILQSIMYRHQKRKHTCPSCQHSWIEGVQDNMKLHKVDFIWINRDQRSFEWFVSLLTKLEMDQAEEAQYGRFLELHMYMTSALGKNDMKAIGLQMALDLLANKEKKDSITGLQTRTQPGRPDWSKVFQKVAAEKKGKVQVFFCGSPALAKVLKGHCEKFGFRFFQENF

Chain of NADPH oxidase 2 (Homo sapiens) (P04839 whole entry, looked up): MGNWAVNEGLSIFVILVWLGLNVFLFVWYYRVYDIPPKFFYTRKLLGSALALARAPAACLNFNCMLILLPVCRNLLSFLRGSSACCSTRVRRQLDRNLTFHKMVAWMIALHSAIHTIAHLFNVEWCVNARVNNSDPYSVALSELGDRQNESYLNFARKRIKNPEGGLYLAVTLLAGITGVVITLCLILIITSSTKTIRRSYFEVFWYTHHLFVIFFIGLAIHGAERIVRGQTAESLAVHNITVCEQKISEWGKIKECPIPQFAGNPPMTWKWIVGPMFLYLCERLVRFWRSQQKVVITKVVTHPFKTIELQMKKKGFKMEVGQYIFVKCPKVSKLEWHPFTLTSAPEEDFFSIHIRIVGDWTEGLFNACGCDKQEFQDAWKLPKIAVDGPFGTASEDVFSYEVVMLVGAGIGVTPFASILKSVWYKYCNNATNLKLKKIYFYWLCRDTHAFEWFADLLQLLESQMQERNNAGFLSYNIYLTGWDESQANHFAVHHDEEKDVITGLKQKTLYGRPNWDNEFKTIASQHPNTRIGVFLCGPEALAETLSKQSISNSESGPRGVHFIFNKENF
Chain of NADPH oxidase 4 (Homo sapiens) (Q9NPH5 whole entry, looked up): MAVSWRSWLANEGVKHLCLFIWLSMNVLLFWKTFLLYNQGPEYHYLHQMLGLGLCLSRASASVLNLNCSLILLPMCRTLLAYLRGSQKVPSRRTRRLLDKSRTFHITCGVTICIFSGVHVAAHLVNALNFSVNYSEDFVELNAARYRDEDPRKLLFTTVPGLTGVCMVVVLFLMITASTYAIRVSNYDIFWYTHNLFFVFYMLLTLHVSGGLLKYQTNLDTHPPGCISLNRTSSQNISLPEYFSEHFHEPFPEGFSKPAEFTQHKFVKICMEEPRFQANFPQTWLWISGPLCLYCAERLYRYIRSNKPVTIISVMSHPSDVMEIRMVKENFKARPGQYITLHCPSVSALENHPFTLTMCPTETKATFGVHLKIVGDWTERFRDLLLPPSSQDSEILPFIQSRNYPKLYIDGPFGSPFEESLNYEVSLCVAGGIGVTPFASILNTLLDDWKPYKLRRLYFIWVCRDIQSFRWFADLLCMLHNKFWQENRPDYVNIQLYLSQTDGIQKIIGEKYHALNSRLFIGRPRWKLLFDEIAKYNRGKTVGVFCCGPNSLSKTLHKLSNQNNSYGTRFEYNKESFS

For the compound `COc1ccc(CCN2C(=O)[C@@]3(c4ccc([N+](=O)[O-])cc4)CC(=O)N(C4CCCCC4)[C@@H]3c3ccc(CO)cc32)cc1`, the z-score in [1] was -0.183 (inactive); in assay [3] it was -0.715 (inactive); in assay [4], -0.0259 (inactive); in [5], -0.979 (inactive); in assay [6] it was -0.138 (inactive); in assay [7], -0.423. The z-score in assay [8] was -1.47 (inactive); in [9], -0.763 (inactive); in assay [10], -0.0167. In assay [2], this compound gave a composite z-score of 0.131.
As to `CC1CC/C=C\[C@H]2OC34C=CCN(C(C)(C)C)C(=O)[C@H]3N(CCCCCCO)C(=O)[C@@H]4C2C(=O)O1` (stereo not given in full), the z-score in assay [1] is 0.0837 (inactive); in assay [3] it was 0.375 (inactive); in [4] it was 0.794 (inactive); in assay [5], 0.39 (inactive); in assay [6], 0.771 (inactive); in [7], -0.0989. The results for the z-score in [8], in assay [9] and in [10] were 0.959 (inactive), -0.0389 (inactive) and 1.77, respectively. This compound also showed a composite z-score in assay [2] of -0.0501.
Regarding `O=C1C2C=CC(C(O)c3ccc(F)cc3)N(Nc3ccccc3F)C2C(=O)N1c1ccccc1` (stereo not given), the z-score in assay [1] is -1.13 (inactive); in assay [3], 6.83 (inactive); in assay [4] it was 1.4 (inactive); in assay [5], -0.196 (inactive); in assay [6], 0.998 (inactive); in assay [7], -1.06. In addition, the z-score in assay [8] is -2.22 (inactive); in assay [9], -4.97 (inactive); in assay [10], -2.17. The composite z-score in assay [2] amounted to 0.336.
In the case of `COc1cc2c(cc1OC)CN(C(=O)[C@H]1[C@@H]3C(=O)O[C@@H](c4ccccc4)[C@@H](c4ccccc4)N3[C@@H](c3ccc(O)cc3)[C@]13C(=O)Nc1ccc(C#CC4=CCCCC4)cc13)CC2`, the z-score was 1.21 (inactive) in [1]; 0.924 (inactive) in [3]; 0.445 (inactive) in assay [4]; 0.79 (inactive) in assay [5]; 0.736 (inactive) in assay [6]; -0.226 in assay [7]. In addition, the z-score is 0.685 (inactive) in [8], 0.513 (inactive) in assay [9] and 1.88 in assay [10]. In [2], this compound returned a composite z-score of 0.35.
As for `CO[C@H]1O[C@H](CO)[C@@H](OC(=O)Nc2ccc(Br)cc2)[C@H](OC(=O)c2cc3ccccc3[nH]2)[C@H]1OC(=O)c1cc2ccccc2[nH]1`, the z-score is 1.99 (inactive) in assay [1]; 1.39 (inactive) in assay [3]; -1.16 (inactive) in [4]; -0.368 (inactive) in assay [5]; -0.464 (inactive) in [6]; 1.16 in assay [7]. Besides, the results for the z-score in assay [8], in assay [9] and in [10] were -2.75 (inactive), -0.642 (inactive) and -2.04, respectively. This compound displayed a composite z-score in assay [2] of 0.12.
In the case of `C=CCOC(=O)[C@H]1[C@@H]2C(=O)O[C@@H](c3ccccc3)[C@@H](c3ccccc3)N2[C@@H](c2ccc(OCCOC(=O)[C@H]3C[C@H]4C(=O)N[C@@H](CC(C)C)C(=O)N4[C@H]3c3ccc(O)cc3)cc2)[C@]12C(=O)Nc1ccc(I)cc12`, the z-score in assay [1] was -1.1 (inactive); in [3], -0.414 (inactive); in [4], 0.739 (inactive); in assay [5], -0.483 (inactive); in assay [6] it was 0.47 (inactive); in assay [7], -0.182. Also, the z-score in [8] is 1.82 (inactive); in assay [9], 0.43 (inactive); in [10] it was 0.982. In assay [2], this compound displayed a composite z-score of 0.0839.
Regarding `O=C1OCCC/C=C\[C@H]2OC34C=CCN(Cn5nnc6ccccc65)C(=O)[C@H]3N(CCO)C(=O)[C@@H]4C12` (stereo not given in full), the z-score in assay [1] is 1.8 (inactive); in [3], 1.55 (inactive); in assay [4], 0.299 (inactive); in assay [5] it was 0.292 (inactive); in assay [6], 0.335 (inactive); in assay [7] it was 1.64. Also, the z-score in assay [8] is 1.41 (inactive); in assay [9], 0.409 (inactive); in [10] it was 1.92. In assay [2], this compound came in with a composite z-score of 0.16.
Take `C[N+](C)(C)CCCC[C@@H]1NC(=O)[C@@H]2C[C@H](C(=O)NCCCCCN)[C@H](c3cccc(OCCO)c3)N2C1=O`: the z-score is -0.272 (inactive) in assay [1]; 1.85 (inactive) in [3]; 0.508 (inactive) in assay [4]; 0.214 (inactive) in [5]; 0.129 (inactive) in [6]; -0.0726 in assay [7]. Also, the results for the z-score in [8], in assay [9] and in [10] were 0.79 (inactive), 0.289 (inactive) and 1.54, respectively. The compound also returned a composite z-score in [2] of -0.0412.
On to `C=CCOC(=O)[C@H]1[C@@H]2C(=O)O[C@@H](c3ccccc3)[C@@H](c3ccccc3)N2[C@@H](c2ccc(OCCOC(=O)[C@@H]3C[C@@H]4C(=O)N[C@@H](CCCC[N+](C)(C)C)C(=O)N4[C@@H]3c3ccc(O)cc3)cc2)[C@]12C(=O)Nc1ccccc12`, for which the z-score in assay [1] is 0.443 (inactive); in [3] it was -0.906 (inactive); in [4] it was -0.689 (inactive); in [5] it was 4.3 (inactive); in assay [6], -1.58 (inactive); in assay [7], 1.28. Also, the figures for the z-score in assay [8], in assay [9] and in [10] were 2.42 (inactive), 0.568 (inactive) and 1.41, respectively. For the same compound, the composite z-score in assay [2] came to 0.0104.
On to `O=C(NCc1ccccc1)[C@@]1(CCS(=O)(=O)c2ccccc2)N=C(c2ccc(OCCCO)cc2)O[C@H]1c1ccccc1`, for which the z-score in assay [1] is 1.06 (inactive); in assay [3] it was 26.4 (active); in assay [4], 10.4 (active); in assay [5], 0.559 (inactive); in assay [6], 1.99 (inactive); in [7] it was 0.0734. For the same compound, the z-score in assay [8] was -0.321 (inactive); in assay [9], 1.35 (inactive); in assay [10], 1.33. This compound also registered a composite z-score in assay [2] of 0.351.
Consider `NCCCCCNC(=O)[C@@H]1C[C@@H]2C(=O)N[C@@H](Cc3ccccc3)C(=O)N2[C@@H]1c1cccc(OCCO)c1`, for which the z-score was -0.389 (inactive) in assay [1]; 3.51 (inactive) in assay [3]; 0.418 (inactive) in assay [4]; 1.18 (inactive) in assay [5]; 0.351 (inactive) in assay [6]; -0.0201 in assay [7]. Besides, the z-score is 2.11 (inactive) in [8], -0.729 (inactive) in [9] and 0.832 in [10]. The same compound gave a composite z-score in assay [2] of -0.101.
With `CN(C)CCCNC(=O)[C@@]1(c2ccc([N+](=O)[O-])cc2)CC(=O)N(C2CCCCC2)[C@@H]1c1ccc(CO)cc1I`, the z-score in [1] is -2.09 (inactive); in assay [3], 14.8 (active); in [4], 1.44 (inactive); in assay [5] it was -2.81 (inactive); in [6], 0.037 (inactive); in assay [7], -1.78. The z-score in [8] is -8.16 (active); in assay [9], -2.52 (inactive); in assay [10] it was 0.205. The compound further returned a composite z-score in [2] of 0.0824.
